Source: PubChem BioAssay (National Center for Advancing Translational Sciences (NCATS))
Shown are actives, neighbours in structure and some others; about 1.5% of the full set was active somewhere.
gsp antagonist: antagonists of gsp mutant (McCune-Albright syndrome). 340,000 tested, 0.4% active. Potency, µM (series often up to 76.9 µM), most hits filed as inhibitors. AID 624288. gsp-mutant cells, cAMP HTRF, 30 min; calls by dose curve; cell line not stated here;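 further: intracellular cAMP measured with PDE inhibitor Ro 20-1724 present during compound exposure; nearly all actives have a fitted effect of over 65% in size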
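HTRF cAMP measurement after 30 min RT detection following 30 min, 37C compound treatment alongside […] (added as 300 uM solution) in G418-selected cells seeded at 2000/well and grown 16–24 h.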
BRCA1 expr up: BRCA1 expression activation. MCF7-BRCA1-FFLuc reporter, luminescence, 48 h; response scale: scaled: vehicle 0%, 10 µM genistein 100%. 380,000 tested, 1.1% active. Potency, µM (doses to about 46.1 µM), actives largely listed as activators; further: nearly all actives have a fitted effect of over 80% in size
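Reporter cells (MCF7, BRCA1 promoter-firefly luciferase) received library compounds across a concentration series for 48 h. End-point luminescence was measured and concentration-effect curves derived after normalization.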
IL-2 act: activators of IL-2. IL-2 activation reporter assay, cell-based qHTS; stimulated with anti-CD3/CD4/CD28 beads; in transgenic mouse T cells. activation, % (series mostly up to about 46 µM). 360,000 tested, 0.065% active. AID 652025; in the data active means activation above about 50%; inconclusive means mostly about 30% to 49%
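Unstimulated transgenic mouse T cells; 60-min compound exposure; bead-based TCR/CD4/CD28 stimulation; 18 h culture, 37 degrees C; dual fluorescence (EGFP, DsRed) plate cytometry.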
gsp agonist: agonists of gsp mutant (McCune-Albright syndrome); Potency, µM (titrated, usually from 76.9 µM), hits mostly activators; gsp mutant cells, cAMP HTRF, 30 min; AID 624287; 340,000 tested, 0.13% active; active means well fitted activation curve with a large enough effect; inconclusive means small, poorly fitted or top-dose-only effect, or another doubt; inactive means no such curve, though single readings can be large or run the other way; cell line not stated here;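 further: phosphodiesterase inhibitor Ro 20-1724 added with compounds to block cAMP breakdown; nearly all actives have a fitted effect of over 60% in size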
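Cells stably selected in G418 were plated at 2000/well, grown 16-24 hr, then given compounds in DMSO with the PDE inhibitor […] (300 uM solution added) for 30 min at 37C; cAMP was read by HTRF.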
mIDH1 inhibitor: inhibitors of human mutant IDH1 R132H; O75874; IDH1-R132H enzyme, NADPH consumption, diaphorase/resazurin fluorescence; Potency, µM (highest dose often 76.6 µM), hits mostly inhibitors; 390,000 tested, 0.093% active; further: nearly all actives have a fitted effect of over 65% in size
Target sequence (O75874 whole entry R132H, stated change not applied): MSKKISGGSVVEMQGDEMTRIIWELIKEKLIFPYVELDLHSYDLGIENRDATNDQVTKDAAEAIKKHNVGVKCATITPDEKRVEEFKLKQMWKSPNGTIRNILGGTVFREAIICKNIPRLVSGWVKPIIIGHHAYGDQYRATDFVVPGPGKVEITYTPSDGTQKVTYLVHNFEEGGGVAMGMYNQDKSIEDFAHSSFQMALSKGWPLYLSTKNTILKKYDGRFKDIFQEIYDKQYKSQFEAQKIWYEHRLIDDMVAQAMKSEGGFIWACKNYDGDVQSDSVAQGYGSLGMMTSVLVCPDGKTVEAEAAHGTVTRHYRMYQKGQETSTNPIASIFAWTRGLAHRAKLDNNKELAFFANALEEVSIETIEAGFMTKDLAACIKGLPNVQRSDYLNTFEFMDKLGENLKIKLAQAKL
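IDH1-R132H (0.5 ug/mL dispensed) in pH 7.5 Tris buffer was preincubated 30 min with compound, then given a substrate mix of 0.016 mM NADPH and 2 mM alpha-KG for 80 min at room temperature; remaining NADPH was read by diaphorase/resazurin fluorescence.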
Each line names hits and unclear results; the compound was inactive in the other large screens. Unless noted, the call rests on the fitted dose curve; in most records, active means well fitted curve in the direction sought with a large enough effect; inconclusive means small, poorly fitted or top-dose-only effect, or another doubt; inactive means no such curve, though single readings can be large; an effect the other way counts as inactive or inconclusive.

NS(=O)(=O)c1ccc(N=NN2CCCCC2)cc1	BRCA1 expr up 10µM (no result: gsp antagonist)
CCNC(=S)N/N=C/c1cccc(C)c1	BRCA1 expr up 10µM
Cc1cccc(C(=O)OCC(=O)c2ccc3c(c2)OCO3)c1O	BRCA1 expr up 6.3µM
Cc1ccc(-n2ncc(C(=O)NCc3ccco3)c2C2CCN(C(=O)OC(C)(C)C)CC2)cc1C	none (no result: gsp antagonist, BRCA1 expr up, IL-2 act, gsp agonist)
c1ccc(CSc2nnc(NC3CCCCC3)s2)cc1	BRCA1 expr up 3.5µM (no result: gsp antagonist)
Cc1cc(=O)n2c3c(c4c(cc13)c(CN(C)C)cc(=O)n4C)OC2	none
O=C(/C=C/c1ccc(F)cc1)NCc1cccs1	BRCA1 expr up 14.1µM
CCCn1nnc(NC(=O)c2ccc(Cl)cc2Cl)n1	BRCA1 expr up 2.51µM
CCN1CCN(c2cc(C)c3cc(NC(=O)c4ccccc4F)ccc3n2)CC1	none (no result: gsp antagonist, BRCA1 expr up, IL-2 act, gsp agonist)
CNC(=O)c1sc2nc(-c3ccc(OC)cc3)cn2c1C	BRCA1 expr up inconclusive
c1ccc(-n2cnnc2SCc2cn3ccsc3n2)cc1	none
CCn1c(SCc2cccc(Br)c2)nnc1-c1nonc1NC(C)=O	none (no result: gsp antagonist, BRCA1 expr up, IL-2 act, gsp agonist)
O=C(Oc1oc(-c2ccco2)nc1C=Nc1ccccc1)c1ccoc1	none
Cc1nn(C)cc1CN(C)C(=O)c1cc(-c2ccccc2)nc2ccc(Br)cc12	gsp agonist 25µM
COc1ccc(OCCN2C(=O)c3ccccc3C2=O)c([N+](=O)[O-])c1	gsp agonist 10µM
O=S1(=O)CC(N2CCC(Cc3ccccc3)CC2)CN1C1CCCC1 (configuration not stated)	none (no result: gsp antagonist, gsp agonist, mIDH1 inhibitor)
COc1ccc(C(CC(=O)Nc2nccs2)n2cccc2)cc1 (configuration not stated)	BRCA1 expr up 6.3µM
Fc1cccc(CSc2nc3ccncc3[nH]2)c1	BRCA1 expr up inconclusive, gsp agonist inconclusive
COCCNC(=S)N1CCN(c2nc(-c3ccc(F)cc3)cs2)CC1	gsp antagonist inconclusive
Clc1ccc(-c2noc(CN3CCN(c4ccccc4)CC3)n2)cc1	none
Cn1cccc1-c1cc(C(=O)N/N=C/c2ccccc2Cl)[nH]n1	BRCA1 expr up 8.91µM
CCOc1ccccc1CNC(=O)CCn1ccc2cc(S(=O)(=O)N3CCC(C)CC3)ccc21	none (no result: gsp antagonist, BRCA1 expr up, IL-2 act, gsp agonist)
Cc1ccc(CN2CCC(n3nccc3NC(=O)CCOc3ccccc3)CC2)cc1C	none
N=c1c2ccccc2nc2n1CCCCCCCCCCC2	none
CC(=O)c1ccc(NC(=O)CN2CCN(S(=O)(=O)c3ccc4c(c3)OCCO4)CC2)cc1	none (no result: gsp antagonist)
CSCCC(NC(=O)COc1ccccc1)C(=O)NC1CCC(C)CC1 (configuration not stated)	none
CCN1C(=O)/C(=C\C=C2/C=CC=CN2CC)SC1=S	gsp antagonist inconclusive, BRCA1 expr up inconclusive
Oc1ccccc1N=Nc1ccccc1O	gsp antagonist 35µM
COc1ccc2cc(C#N)c(N3CCN(C(=O)c4ccccc4C)CC3)nc2c1	gsp antagonist 40µM
O=C(NCc1ccco1)c1ccc(Cl)c(S(=O)(=O)N2CCCC2)c1	none
COc1cccc(NC(=O)NCc2ccccc2Cl)c1	BRCA1 expr up 13µM
NNc1nc2c(Cl)ccc(Cl)c2s1	gsp antagonist 28.2µM
Brc1ccccc1OCCOc1cccc2cccnc12	BRCA1 expr up inconclusive
Cc1ccc(NC(=O)c2ccoc2C)cc1C	BRCA1 expr up 6.31µM
CC(C)(C)C(=O)N1N=C(c2ccc(NS(C)(=O)=O)cc2)CC1c1cccs1 (configuration not stated)	gsp antagonist 11.2µM
O=C(CNC(=O)c1ccc(Br)cc1)Nc1ccc2c(c1)CCC2	none
CCN1CCN(C(=O)c2cc(-c3ccc(Cl)s3)nc3ccccc23)CC1	gsp agonist inconclusive
CCn1c(-c2ccc(C(C)(C)C)cc2)n[nH]c1=S	gsp antagonist inconclusive
S=c1[nH]c2nc(Cl)c(Cl)nc2[nH]1	gsp agonist 12.6µM (no result: gsp antagonist)
O=c1n(Cc2ccccc2Cl)nc2n1-c1ccccc1SC2	BRCA1 expr up 11.2µM
CCN(CC)C(=O)c1sc2nc(-c3ccc(OC)cc3)cn2c1C	BRCA1 expr up 2.8µM
COc1ccc(/C=C/C(=O)Nc2cccc(F)c2)cc1	none (no result: gsp antagonist, BRCA1 expr up, IL-2 act, gsp agonist)
Cc1cc(NC(=S)N(Cc2cccc(Br)c2)CC2CCC(C(=O)O)CC2)ccc1Cl (configuration not stated)	gsp antagonist 28µM
CN1CCN(C(=O)c2cc(-c3cccc(Cl)c3)on2)CC1	BRCA1 expr up inconclusive, gsp agonist inconclusive
COCCCC1CCN(C(=O)c2cc(COc3cc(C)ccc3C)on2)CC1	BRCA1 expr up 3.2µM
CCNC(=S)N1CCN(c2nc(-c3ccc(F)cc3)cs2)CC1	gsp antagonist 35µM
COc1ccc2c(C)c(CCC(=O)NCCc3ccc(OC)c(OC)c3)c(=O)oc2c1	none (no result: gsp antagonist, BRCA1 expr up, IL-2 act, gsp agonist)
OC(CBr)C[n+]1cc(Br)cc2ccccc21 (configuration not stated)	none (no result: gsp antagonist, IL-2 act, gsp agonist, mIDH1 inhibitor)
Cc1cc(/C=N/NC(=O)c2ccccn2)c(C)n1-c1cccc([N+](=O)[O-])c1	BRCA1 expr up 10µM
COc1ccc2cc(C#N)c(SCC(=O)N3CCCC3)nc2c1	BRCA1 expr up 11µM
NC(=O)c1ccc(NC(=O)CN2CCN(S(=O)(=O)c3ccc4c(c3)OCCO4)CC2)cc1	gsp antagonist 50.1µM
COc1ccc(/C=C(\C)C(=O)NO)cc1	none (no result: gsp antagonist, IL-2 act, gsp agonist, mIDH1 inhibitor)
O=C(c1cc(-c2cccc(Cl)c2)on1)N1CCCCCC1	BRCA1 expr up 12.6µM
COC(=O)C1CCN(C(=O)c2cc(-c3ccc(Cl)s3)nc3ccccc23)CC1	gsp antagonist 32µM, gsp agonist inconclusive
COC1CCN(C(=O)c2cc(COc3cc(C)ccc3C)on2)CC1	none (no result: gsp antagonist)
COc1cc(/C=N/n2c(C)n[nH]c2=S)ccc1OCc1ccc(F)cc1	BRCA1 expr up 5.6µM
Cc1cccc(N2C(=O)CSC23C(=O)N(Cc2cccc(F)c2)c2ccccc23)c1 (configuration not stated)	none (no result: gsp antagonist, IL-2 act, gsp agonist)
O=C(O)CSc1nc2ccccc2nc1Cc1ccccc1F	gsp agonist 7.08µM
O=C(Nc1ccc2c(c1)CCC2)c1cccc(OC(F)F)c1	BRCA1 expr up 2.82µM
CCCc1noc(-c2ccc(N3CCCCC3)c([N+](=O)[O-])c2)n1	BRCA1 expr up 7.1µM (no result: gsp antagonist, IL-2 act, gsp agonist)
O=C1NC(=O)C(=CC=Cc2ccccc2)S1	BRCA1 expr up 10µM (no result: gsp antagonist)
